# Hits are enriched below; roughly 1.1% of the tested compounds scored in any of these assays.
# NCOA2 inhibitor = inhibits human steroid receptor coactivator 2 | Q15596 | HEK293 GAL4-SRC2 luciferase reporter, luminescence | inhibition, % at 9 µM | actives 0.17% (n = 370,000);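 active = inhibition above the mean inhibition of all tested compounds plus 3 SD, set per campaign, cut at about 52% in these data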
# NCOA3 inh = inhibits human SRC3 coactivator | Q9Y6Q9 | HEK293 GAL4-SRC3 luciferase reporter, luminescence | inhibition, % at 3.6 µM | actives 0.17% (n = 360,000) | AID 588352;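 active = inhibition above a per-campaign cutoff, the mean of all compounds plus 3 SD, cut at about 60% in these data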;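 note: higher means less SRC3-driven luciferase light from the GAL4 reporter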
# GalR3 antag = blocks the human galanin receptor 3. O60755. HEK293 GalR3-CNG cAMP membrane potential fluorescence; galR3 body fused to GalR1 C-terminus. inhibition, % at 3 µM. actives 0.44% (n = 360,000);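 active = inhibition above the screen-wide average plus 3 SD, cut at about 13% in these data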;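 note: forskolin and galanin both at EC90 stimulate the cells; cAMP rise reported by CNG channel membrane potential dye signal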
# COUP-TFII inh = NR2F2 (human) inhibition, primary screen. P24468. HEK293T NGFI-A luciferase reporter, luminescence. inhibition, % at 8.6 µM. actives 0.7% (n = 370,000);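 active = inhibition above a per-plate cutoff, mean inhibition of test wells between control levels plus 3 SD, cut at about 38% in these data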;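 note: cells cotransfected with COUP-TFII expression vector driving the NGFI-A reporter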
# NR5A2 inv ag = inverse agonists of human LRH-1 (NR5A2); HEK293T StAR-luciferase reporter, LRH-1 transfected, 24 h; inhibition, % at 3.6 µM; actives 0.13% (n = 360,000);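 active = inhibition above the mean inhibition of all tested compounds plus 3 SD, cut at about 73% in these data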
# NCOA1 inh = inhibits human SRC1 coactivator; Q15788; HEK293 GAL4-SRC1 luciferase reporter, luminescence; inhibition, % at 3.6 µM; actives 0.12% (n = 360,000);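 active = inhibition above the campaign mean plus 3 SD, with each screening campaign given its own cutoff, cut at about 60% in these data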
# VP16 Luc counter = VP16 inhibition counter-screen for COUP-TFII; shares compounds with COUP-TFII inh; HEK293 Gal4-VP16 luciferase reporter, luminescence; inhibition, % at 8.5 µM; actives 25% (n = 2,500); AID 687007; in the data active = inhibition above about 13%
# COUP-TFII conf = COUP-TFII (NR2F2) inhibition, confirmation assay. shares compounds with COUP-TFII inh. HEK293 NGFI-A luciferase reporter, luminescence. inhibition, % at 8.5 µM. actives 45% (n = 2,500). AID 687008;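 active = mean inhibition over three repeats above a set limit taken from the earlier primary screen, cut at about 38% in these data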
# Numbers stand for hits; n = inactive; x = not tested or not shown; ! = not active in a repeat.
SMILES,NCOA2 inhibitor,NCOA3 inh,GalR3 antag,COUP-TFII inh,NR5A2 inv ag,NCOA1 inh,VP16 Luc counter,COUP-TFII conf
Cc1c(C)n(Cc2ccccc2)c2ncnc(Cl)c12,n,n,n,45,n,n,n,42
CC(=O)c1c(C)[nH]c(C(=O)C(C)Sc2nnc(NC3CC3)s2)c1C (stereo unspecified),n,n,n,37.5,n,n,n,n
O=C(CCCc1ccccc1)c1ccc2c(c1)OCCO2,74.8,69.7,n,84.8,n,70.7,48.9,89.5
CCOc1ccc2[nH]c3c(NCCO)ncnc3c2c1,n,n,n,n,n,n,x,x
CC(C)(C)c1ccc(NC(=O)COc2ccc(-n3ccnc3)cc2)cc1,n,n,n,51,n,n,n,47
CC(Sc1nnc(NC2CC2)s1)C(=O)Nc1ccc(N2CCOCC2)cc1 (stereo unspecified),n,n,n,n,n,n,x,x
CCCOc1ccc(Br)cc1/C=N/NC(=O)c1cc(OC)c(OC)c(OC)c1,n,n,n,n,n,n,x,x
Cc1c(Cl)cccc1NC(=O)CCCn1nc([N+](=O)[O-])cc1C,n,n,n,n,n,n,x,x
CNC(=O)NC(=O)C(C)OC(=O)c1c2c(nc3ccccc13)/C(=C/c1cccs1)CC2 (stereo unspecified),n,n,n,46,n,n,n,n
O=C(c1cccc(Cl)c1)N1CCN(c2ccnc3cc(Cl)ccc23)CC1,x,x,x,49,x,x,n,n
c1ccc2[nH]c(CNc3nc(N4CCOCC4)nc4c3ncn4-c3ccsc3)nc2c1,x,x,x,52.3,x,x,20.4,45.9
COc1cccc(/C=C2\SC(=S)N(CCCC(=O)N3CCCCC3CCO)C2=O)c1 (stereo unspecified),n,n,n,39.2,n,n,31.2,n
CCOC(=O)N1CCN(C(=O)c2cc(COc3ccc4ncccc4c3)on2)CC1,n,n,n,58,n,n,n,46
Cn1nc(C(C)(C)C)cc1C(=O)NCC1CCN(C(=O)C(=O)c2cc3ccccc3o2)CC1,n,x,n,41,x,x,n,n
O=S(=O)(NCc1cn2ccsc2n1)c1ccc(Oc2ccccc2)cc1,n,n,n,42,n,n,n,n
O=C(Nc1cccc(S(=O)(=O)NC2=NCCCCC2)c1)c1ccc(Cl)cc1,n,n,n,43,n,n,n,n
Cc1cc(C)n2c(Nc3ccc4c(c3)OCCO4)c(-c3cc4ccccc4o3)nc2n1,n,x,n,51,n,x,n,n
O=C1C(=O)N(Cc2ccc(-c3ccccc3)cc2)c2ccc(OC(F)(F)F)cc21,x,x,x,n,x,x,x,x
COC(=O)[C@]12C[C@H](CC(=O)NCc3ccc(OC)c(OC)c3)C(=O)N(Cc3ccc4c(c3)OCO4)C1=C[C@H](C(C)C)O[C@@H]2C1CC1,n,x,x,n,x,x,x,x
COC(=O)c1c(C)n(-c2ccccc2)c2ccc(O)cc12,n,n,n,n,n,n,x,x
O=C1CCCN2N=C(SCC(=O)Nc3cccc(C(F)(F)F)c3)SC2=N1,n,n,n,52.6,n,n,n,50.3
CCOC(=O)[C@@]12CN(C(=O)OC(C)(C)C)CC=C1N(Cc1ccc(OC)cc1)C(=O)[C@H]2CC(=O)N1CCC(c2ccccc2)CC1,n,x,x,n,x,x,x,x
CCOc1ccc(-n2c(SCC(=O)c3ccc4ccccc4c3)nnc2-c2ccco2)cc1,n,x,x,n,x,x,x,x
O=S(=O)(NC1CCCC1)c1ccc(S(=O)(=O)N2CCc3ccccc32)cc1,n,n,n,40,n,n,n,n
CC(C)c1ccc(OC[C@@H](O)CN2CCC(C(O)(c3ccccc3)c3ccccc3)CC2)cc1,n,x,x,n,x,x,x,x
SMILES,NCOA2 inhibitor,NCOA3 inh,GalR3 antag,COUP-TFII inh,NR5A2 inv ag,NCOA1 inh,VP16 Luc counter,COUP-TFII conf
CCOC(=O)/C(C#N)=C/c1cn(CCC(=O)O)nc1-c1ccccc1,n,n,n,n,n,n,x,x
COc1cccc2c1OCC(C(=O)O)C2 (stereo unspecified),n,n,n,n,n,n,x,x
Cc1cc(N2CCN(C(=O)Oc3ccc(-c4ccccc4)cn3)CC2)c2ccccc2n1,n,x,x,87,x,x,n,38
Cc1ccc(C(=O)Nc2ncc([N+](=O)[O-])s2)cc1,62,n,n,63,n,n,n,n
O=C(c1ccncc1F)N1CCC(n2nnc3ncccc32)CC1,n,x,x,n,x,x,x,x
COC(=O)C1=C(C)N(Cc2cccc(C(F)(F)F)c2)C(=NCc2ccc(OC)cc2)NC1c1cccc(F)c1 (stereo unspecified),n,x,n,n,x,x,x,x
COc1ccc(C(C)=O)cc1CSc1nnc(Nc2ccc(C)cc2)s1,n,n,n,42,n,n,n,n
O=C(C1CCCN(S(=O)(=O)c2cccc3ccccc23)C1)N1CCN(Cc2ccccc2)CC1 (stereo unspecified),n,x,x,n,x,x,x,x
Cc1ccc(NC(=O)c2ccc(OC(F)(F)F)cc2)cc1S(=O)(=O)N(C)C,n,n,n,55,n,n,n,n
O=C(O)CCCN1C(=O)/C(=C\c2ccco2)SC1=S,n,n,n,44.0,n,n,50.4,n
COc1cc(/C=C2\CC/C(=C\c3cc(OC)c(OC)c(OC)c3)C2=O)cc(OC)c1OC,n,n,n,n,n,n,x,x
COc1cc2ncnc(NCc3ccccc3)c2cc1OC,n,n,n,n,n,n,x,x
O=C(COc1ccccc1)Nc1nc(-c2ccc(S(=O)(=O)N3CCOCC3)cc2)cs1,n,n,n,n,n,n,x,x
CC(C)c1ccc(/C=N/Nc2ccc(C(=O)O)cc2)cc1,n,n,n,52,n,n,n,37
CCC(C)(C)c1ccc(Oc2cccc(C(=O)O)c2)cc1,n,n,n,n,n,n,x,x
CCc1nc(NCc2ccccn2)c2oc3ccccc3c2n1,n,n,n,39.0,n,n,n,n
CCCCOc1ccc(C(=O)NC2CCCCN(CC)C2=O)cc1 (stereo unspecified),n,x,x,n,x,x,x,x
COC(=O)c1cnn(-c2ccc(F)cc2F)c1/C=N/NC(=S)Nc1ccccc1,x,x,x,48,x,x,n,n
Cn1nc(C(C)(C)C)cc1C(=O)N1CCCCC1c1cc(C(=O)Nc2ccccc2Cl)no1 (stereo unspecified),n,n,n,48,n,n,n,n
Cc1ccc(OCCN2CCN(C(=O)CCC(=O)Nc3nnc(C(C)C)s3)CC2)cc1,n,n,n,41,n,n,n,n
CN(C)/C=C/c1c([N+](=O)[O-])c2ccc(O)cc2n1-c1ccccc1,n,n,n,40,n,n,n,n
COc1ccc(CN(CC#Cc2ccc(C)cc2)C(N)=NC(=O)CCc2ccccc2)c(OC)c1,n,x,x,n,x,x,x,x
CCCn1c(C)cc(C(=O)COc2ccc(C)nc2[N+](=O)[O-])c1C,n,n,n,n,n,n,x,x

# Compound activity as filed in PubChem.
